Among the data in PubChem BioAssay AID463173 (ICCB-Longwood Screening Facility, Harvard Medical School, 2010) are survival values, retold here.

Out of some 52,000 compounds screened, about 4,300 (8.3%) were called active. What follows is part of a selection rich in actives, with near analogues and random picks from the rest. A number with no mark means an inactive call. Cut-off read from the data, not from the text of the source: active = survival mostly below about 52% (no sharp cut-off); inactive = mostly above about 56%.

For the assay, the system named is DeltatarO mutant. Briefly: S. aureus survival, RN4220 and DeltatarO strains – OD600, teichoic acid synthesis inhibitors, primary screen (AID 463173). To be noted: S. aureus RN4220 wild type/DeltatarO growth, OD600, 18 h, active compounds read low, screened at 18.75 µg/mL (by protocol).
As for `CCn1cc(C(=O)N2CCN(c3ccc(F)cc3)CC2)c(=O)c2cc(S(=O)(=O)N(C)C3CCCCC3)ccc21`, the survival is 73%.
To `CCOc1ccc(NC(=O)CSc2ncc3c(n2)-c2ccccc2N(Cc2ccccc2C)S3(=O)=O)cc1` belongs 91%; to `C=CCn1c(C(C)NC(=O)c2ccccc2Cl)n[nH]c1=S` (configuration not stated), 76%; to `CC(C)C(=O)Nc1c(C(=O)N2CCN(c3ccccc3F)CC2)oc2ccccc12`, 58%.
With `CC(C)c1ccc(NS(=O)(=O)c2cc(Br)cc3c2N(C(=O)C2CC2)CC3)cc1` the figure was 56%; with `CCN(CC)CCN(C(=O)c1ccco1)c1nc2ccc(Cl)cc2s1`, 66%.
With `COc1cccc(/C=C(\C#N)c2nc3ccc(C)cc3[nH]2)c1` the figure was 46%; with `O=C1CC(c2ccccc2)Sc2ccccc2N1Cc1ccccc1F` (configuration not stated), 96%.
For the compound `O=C(OCc1cc(=O)n2nc(-c3cccs3)sc2n1)c1cccc(F)c1`, the survival was 77%.
To `CCOC(=O)c1c(NC(=O)CS(=O)(=O)c2ccc(C)cc2)sc2c1CCC(C)C2` (configuration not stated) belongs 102%; to `Cc1ccc2oc(C(=O)Nc3c(C(=O)c4ccc(C)c(F)c4)oc4ccccc34)cc(=O)c2c1`, 58%; to `Cc1ccc(CCNC(=O)c2c(C)oc3ncn(CC(C)C)c(=O)c23)cc1`, 119%.
With `CN1C(=O)c2ccccc2Sc2ccc(NC(=O)N3CCN(c4cccc(Cl)c4)CC3)cc21` the figure was 87%; with `O=C(NCc1cccc(F)c1)c1ccc2nc(CCc3ccccc3)oc2c1`, 79%; with `CCc1nnc(NC(=O)CSC2=NC(=O)C(NC(C)=O)C(=O)N2)s1` (configuration not stated), 99%.
For the compound `CCCCOc1ccc(Cn2c(=O)sc3ccccc32)cc1OC`, the survival was -3% (active).
To `Cc1c(NC(=O)c2ccc(Cl)cc2)cc(C(C)C)c(O)c1S(=O)(=O)c1ccc(Cl)cc1` belongs 75%.
As for `CCCc1ccc(OC(C)C(=O)Nc2sc3c(c2C(=O)OC)CCCCC3)cc1` (configuration not stated), the survival was 9% (active).
With `CC1CCCCN1C(=O)Cn1nnc2c(cnn2-c2ccccc2)c1=O` (configuration not stated), the survival was 79%.
With `COC(=O)c1c(NC(=O)c2nc(SCc3ccccc3C)ncc2Cl)sc2c1CCCC2` the figure was 111%.
Take `Cc1oc(-c2cccc(Cl)c2)nc1CN1CCC(C(=O)NC(C)c2ccccc2)CC1` (configuration not stated): the survival was 85%.
Consider `COc1ccc(C2c3[nH]c4ccccc4c3CCN2C(=O)CCC2CCCC2)cc1` (configuration not stated), for which the survival is 95%.
With `COc1cccc(C(=O)N(Cc2ccc(C)o2)C2CCS(=O)(=O)C2)c1` (configuration not stated) the figure was 96%; with `Cc1ccc(Cl)cc1NC(=O)c1ccc2nc(CCc3ccccc3)oc2c1`, 69%.
With `COc1ccc(-c2cc(C(=O)Nc3c(C)n(C)n(-c4ccccc4)c3=O)no2)cc1` the figure was 46% (active); with `Cc1ccc(NC(=O)N2CCc3c(sc4c3CCCC4)C2c2ccccc2)cc1F` (configuration not stated), 102%.
On to `COc1ccccc1C(=O)NCC(=O)O`, for which the survival is 76%.
With `CC(C)Cn1c(C2CC(=O)N(c3ccccc3Cl)C2)nc2ccccc21` (configuration not stated) the figure was 101%; with `CSc1ncc(C(=O)Nc2ccc(F)cc2F)c(-c2ccccc2)n1`, 71%; with `O=C1CC(c2ccccc2)Cc2[nH]c(=O)c(C(=O)Nc3cccc(F)c3)cc21` (configuration not stated), 89%.
With `COc1ccc(Cl)cc1NC(=O)CN(C)S(=O)(=O)c1ccc2c(c1)CCCN2C(C)=O` the figure was 78%.
As to `Nc1nn(-c2ccccc2)nc1C(=O)OCc1ccc(Cl)cc1`, the survival was 44% (active).
To `COc1ccc(CCn2c(=O)c3ccccc3n(CC(=O)Nc3cccc(C)c3)c2=O)cc1OC` belongs 83%; to `CCN(Cc1ccccc1)C(=O)Cn1c(=O)n(Cc2ccccc2)c(=O)c2c1c1cc(OC)ccc1n2C`, 59%.
Regarding `CCc1cccc(-n2nnc(-c3nsc(NC(=O)c4cccs4)n3)c2C)c1`, the survival is -5% (active).
With `Cc1ccccc1C(=O)Nc1ccc2nc(N3CCCCC3)cc(C)c2c1` the figure was 32% (active); with `O=S1(=O)c2ccccc2N(Cc2cccc(Cl)c2)c2ccccc21`, 0% (active); with `CCCc1nc2ccccc2n2c(-c3cccc(C)c3)c3c(=O)n(C)c(=O)n(C)c3c12`, 67%.
To `N#Cc1c(C(F)(F)F)cc(-c2cccs2)nc1SCc1ccc(F)cc1` belongs 125%.
For `O=C(NCc1cccc(Cl)c1)c1ccc2c(Cl)c3c(nc2c1)CCCC3`, the survival was 48%.
With `Cc1ccc2c(c1)CC(C)N2S(=O)(=O)c1nnc(NC(=O)C(C)C)s1` (configuration not stated) the figure was 58%.
`CCOc1ccc(CNS(=O)(=O)c2c(C(=O)N3CCC(C)CC3)c(C)n(C)c2C)cc1OC`: the survival was 81%.
To `CCOC(=O)c1cnc2c(C)c(Cl)ccc2c1NCCc1ccccc1` belongs -3% (active); to `Cc1cc(C)cc(OCC(=O)Nc2ccc(-c3nc4ccccc4o3)cc2)c1`, 51%; to `Cc1ccc(Cn2c(=O)c3cccnc3n(CC(=O)Nc3cc(Cl)ccc3C)c2=O)cc1`, 85%.
To `CCC(Oc1ccccc1)C(=O)Nc1nnc(S(=O)(=O)N(CC)CC)s1` (configuration not stated) belongs 104%.
As to `COc1ccc(-c2nc(S(=O)(=O)c3ccc(Cl)cc3)c(NCc3ccccc3)o2)cc1`, the survival was 136%.
With `CC(C)S(=O)(=O)c1oc(-c2ccc(F)cc2)nc1S(=O)(=O)c1ccc(F)cc1` the figure was 22% (active).
On to `COC(=O)c1ccccc1NC(=O)c1ccc(COc2cc(C)cc(C)c2)o1`, for which the survival is 40%.
With `O=C(/C=C/c1ccco1)OCCN1CCOCC1` the figure was 69%; with `CCCN(CCC)S(=O)(=O)c1ccc(C(=O)Nc2cccc(-c3nc4ccccc4[nH]3)c2)cc1`, 99%; with `CCN(CC)CC(=O)Oc1ccc(NC2=NS(=O)(=O)c3ccccc32)cc1`, 96%.
Regarding `CCN1c2ccccc2-c2nc(SCC(=O)Nc3cccc(C)c3C)ncc2S1(=O)=O`, the survival is 101%.
On to `CCc1ccc(OCc2nc(-c3ccc(-n4cccc4)cc3)no2)cc1`, for which the survival is 82%.
With `CCCc1nn2c(=O)cc(COC(=O)c3cccc(NC(=O)COc4ccc(F)cc4)c3)nc2s1` the figure was 99%.
With `Cc1ccccc1C(=O)Nc1ccc(C(=O)OCc2cc(=O)n3c4c(sc3n2)CCCC4)cc1` the figure was 118%.
To `CCC(C(=O)NC1CCCCC1)n1c(SCc2ccc(F)cc2)nc2ccncc21` (configuration not stated) belongs 73%; to `CCOc1ccc2c(c1)c(=O)c(S(=O)(=O)c1ccccc1)cn2CC(=O)Nc1ccccc1OC`, 70%; to `CCc1ccccc1NC(=O)c1cc2nc(-c3ccc(Br)cc3)cc(C(F)(F)F)n2n1`, 84%.
In the case of `CCOC(=O)CNC(=O)N1CCN(S(=O)(=O)c2ccc3c(ccn3C)c2)CC1`, the survival is 32% (active).
As for `Cc1ccc(NC(=O)CSc2nc3ccccc3n2CC(=O)N2CCC(C)CC2)cc1C`, the survival was 17% (active).
As to `CCCN(C(=O)c1cc2c(s1)-c1c(C)cccc1OC2)c1ccc(OCC)cc1`, the survival was 98%.
With `Cc1nc(N2CCN(C(=O)c3ccco3)CC2)c2c3c(sc2n1)CC(C(C)(C)C)CC3` (configuration not stated) the figure was 77%.
To `Cc1cccc(N2CCN(C(=O)CN3C(=O)COc4ccc(S(=O)(=O)N5CCCC5)cc43)CC2C)c1` (configuration not stated) belongs 77%; to `CCCc1cc(=O)oc2c(C)c3c(cc12)CN(CCc1ccc(Cl)cc1)CO3`, 39% (active).
With `COc1ccc(NC(=O)c2ccc3oc(=O)c(S(=O)(=O)c4ccc(C)cc4)cc3c2)cc1OC` the figure was 90%.
With `COc1ccc(CNc2oc(COc3cccc(C)c3)nc2C#N)cc1`, the survival is 40% (active).
To `COc1ccc(CNC(=O)Cc2coc3ccc(C)cc23)cc1` belongs 108%.
Turning to `Cc1nc2nc(SCC(=O)NCCc3ccc(Cl)cc3)nn2c(C)c1Cc1c(F)cccc1Cl`, the survival was 0% (active).
With `Oc1c(C(c2ccccc2Cl)N2CCCC2)sc2nc(-c3ccco3)nn12` (configuration not stated) the figure was 83%; with `Cc1ccc2c(CC(=O)Nc3cccc(C(F)(F)F)c3)coc2c1`, 1% (active).
To `COc1ccc(C(=O)Nc2cc(NC(=O)c3ccco3)ccc2OC)cc1Cl` belongs 54%.
To `CC(C)C(=O)Nc1cccc(C(=O)Nc2nnc(C(F)(F)F)s2)c1` belongs 58%; to `Cn1c(=O)c2c(nc(CN3CCN(c4ccccc4F)CC3)n2Cc2ccccc2F)n(C)c1=O`, 92%.
In the case of `CCOC(=O)C1CCN(C(=O)C2CCN(C3=NS(=O)(=O)C(c4ccc(C)cc4)=C3CC)CC2)CC1`, the survival was 115%.
Turning to `CCOC(=O)c1cnc2c(C)cccc2c1Nc1ccc(OC(C)C)cc1`, the survival is 2% (active).
To `COc1ccc(OC)c(S(=O)(=O)N2CCC(C(=O)NCCC3=CCCCC3)CC2)c1` belongs 92%.
To `COc1cccc(CNC(=O)c2nn(-c3ccccc3Cl)nc2CO)c1` belongs 85%; to `NC(=O)CN1C(=O)C(O)(CC(=O)/C=C\c2ccccc2)c2ccccc21` (configuration not stated), 96%; to `O=c1[nH]nc(-c2ccccc2)c2cc3c(=O)[nH]nc(-c4ccccc4)c3cc12`, 100%.
With `O=C(O)CCc1ccc(-c2ccc(Br)cc2)n1-c1ccccc1O` the figure was 64%; with `CCOc1ccccc1C(=O)NCC(c1ccc(N(C)C)cc1)N1CCc2ccccc21` (configuration not stated), 102%.
As to `COc1cc(C2c3c(oc4ccccc4c3=O)C(=O)N2c2nnc(C(C)C)s2)cc(OC)c1OC` (configuration not stated), the survival was 63%.
Consider `COc1ccccc1-c1nnc2n(CCc3ccccc3)c(=O)c3ccccc3n12`, for which the survival is 69%.
With `Cc1nc2cccnc2n1C1CCN(C(=O)Nc2ccc(Cl)cc2)CC1` the figure was 81%; with `O=C(CSc1c2c(nc3ccc(Cl)cc13)CCCC2)N1CCN(c2ccc(Cl)cc2)CC1`, 31% (active); with `CCN(Cc1ccccc1)S(=O)(=O)c1ccc(F)c(C(=O)Nc2ccc(C(C)C)cc2)c1`, 101%.
With `Cc1ccc(N2CCN(S(=O)(=O)c3cc(Br)cc4c3N(C(=O)C3CC3)CC4)CC2C)cc1` (configuration not stated) the figure was 70%.
To `CC(C)NC(=O)C1CCN(C(=O)N2CC(C)Oc3ccccc32)CC1` (configuration not stated) belongs 72%; to `CC(C)CC(C(N)=O)N1C(=O)c2ccccc2C1=O` (configuration not stated), 84%; to `Cc1ccc2c(c1)C(c1ccc(F)cc1)N(C(=O)COc1ccc(Cl)cc1Cl)CC(=O)N2` (configuration not stated), 45% (active).
As to `Cn1c(SCc2ccccc2Cl)nc(=O)c2c1NC(=O)CC2c1cc(F)ccc1F` (configuration not stated), the survival is 45%.
On to `O=C(Nc1cccc(Cl)c1Cl)c1cc(S(=O)(=O)N2CCCCC2)ccc1F`, for which the survival is 72%.
To `Cc1ccc2[nH]c3c(=O)n(CC(=O)NC(C)C)ncc3c2c1` belongs 6% (active); to `COC(=O)c1ccc(NC(=O)N2CCC(CN3CCc4ccccc4C3)CC2)cc1`, 6% (active).
To `Cc1ccc(Nc2c(-c3c[nH]c4ccccc34)nc3ccccn23)cc1` belongs 114%; to `CCc1ccc(NC(=O)C2CCC(CNS(=O)(=O)c3cccs3)CC2)cc1` (configuration not stated), 94%.
